Source: PubChem BioAssay
An excerpt weighted towards active compounds, which were near 0.47% of everything screened.
UDG counterscr: Primary qHTS assay for inhibitors of Activation Induced Cytidine Deaminase (AID): UDG Counterscreen signal | Uracil-DNA glycosylase | hit rate 0.14% among 91,000 | Potency, µM (series often up to 115 µM), usual class: inhibitors | FRET deamination/UDG coupled assay, UDG read, 4 h; further: nearly all actives have a fitted effect of over 65% in size
AID inhibitor: Primary qHTS assay for inhibitors of Activation Induced Cytidine Deaminase (AID): AID signal. AID deamination FRET fluorescence, UDG-coupled, 4 h. hit rate 0.32% among 91,000. Single-stranded DNA cytosine deaminase (Homo sapiens), Q9GZX7. Potency, µM (doses to about 115 µM), most hits filed as inhibitors; further: nearly all actives have a fitted effect of over 25% in size
Target sequence (Q9GZX7 whole entry, looked up): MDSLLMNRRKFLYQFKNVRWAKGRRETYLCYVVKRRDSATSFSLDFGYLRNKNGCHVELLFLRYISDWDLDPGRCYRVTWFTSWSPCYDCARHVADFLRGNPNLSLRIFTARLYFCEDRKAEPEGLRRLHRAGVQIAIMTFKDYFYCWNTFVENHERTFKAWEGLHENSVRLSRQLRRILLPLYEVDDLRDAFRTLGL
Of the large screens only hits and unclear results are named; the others gave an inactive call. The call rests on the fitted dose curve; in most records, active means well fitted curve in the direction sought with a large enough effect; inconclusive means small, poorly fitted or top-dose-only effect, or another doubt; inactive means no such curve, though single readings can be large; an effect the other way counts as inactive or inconclusive.

N#CCCNC(=O)CCl	none
CN(C)C(=O)Oc1ccc2c(=O)c(-c3ccccc3)c(C(F)(F)F)oc2c1	none
COc1ccc(C2SCC(=O)Nc3c2c(C)nn3C)cc1OC (stereo unspecified)	none
COc1ccc2c(c[n+](C)c3c4cc5c(cc4ccc23)OCO5)c1OC	AID inhibitor 40µM
CN(N=O)c1cc(O)ccc1O	AID inhibitor 28µM
CCCOc1ccccc1CCN	none
O=C(O)CCCCCCCCCCO	none
N#Cc1ccc(Cn2cc(C(=O)C3CC3)c3ccccc32)cc1	none
CCCCC/C=C\C/C=C\C/C=C\C/C=C\CCCC(=O)NCC(=O)O	AID inhibitor 79µM
